# Source: PubChem BioAssay (The Scripps Research Institute Molecular Screening Center)
# DAX1 inh-1: DAX1 (NR0B1) inhibitors, primary screen, cell-based, HEK293, Gal4-DAX1, luciferase luminescence. HEK293 Gal4-DAX1 luciferase reporter. Nuclear receptor subfamily 0 group B member 1 (Homo sapiens), P51843. AID 504766, 2011. inhibition, % at 6.75 µM. actives 0.99% (n = 340,000);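 active means inhibition above the mean over all tested compounds plus 3 SD, cut at about 4.2% in these data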;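 further: 0% = DAX1-transfected cells with DMSO and 100% = empty-vector control cells with DMSO; inhibition shows as a rise in luminescence from relieved DAX1 repression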
# AHR activator: AHR activators, primary screen, cell-based, luminescence, luciferase reporter, human; Aryl hydrocarbon receptor (Homo sapiens), P35869; AHR-responsive luciferase reporter cells; activation, % at 5 µM; actives 2.5% (n = 320,000); AID 2796, 2010; in the data active means activation above about 47%;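 further: 0% = vehicle wells and 100% = reference agonist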
# hgDAF-12 ag: H. glycines DAF-12 receptor agonists, primary screen, cell-based, luminescence, HEK293, GAL4 fusion, UAS-luciferase. activation, % at 6.8 µM. actives 1.8% (n = 370,000). HEK293 GAL4-hgDAF12 UAS-luciferase reporter, agonist luminescence; normalized to butyrate control;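 active means activation above a cutoff set at the mean of all screened compounds plus 3 SD, cut at about 10% in these data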;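 further: 0% = DMSO wells and 100% = sodium butyrate wells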
# ssDAF12 agonist: S. stercoralis DAF-12 nuclear receptor activators, primary screen, cell-based, luminescence, HEK293, GRIP1 co-expression, lit1-tk-luc. activation, % at 6.8 µM. Nuclear hormone receptor DAF-12 (Strongyloides stercoralis). HEK293 ssDAF-12/GRIP1 lit1-tk-luc reporter; % of 3 µM dafachronic acid response. actives 1% (n = 370,000). AID 652126, 2013;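 active means activation above the mean over all tested compounds plus 3 SD, cut at about 0.9% in these data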;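 further: 0% = DMSO-only wells and 100% = 3 µM delta7-dafachronic acid wells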
# hcDAF-12 act: H. contortus DAF-12 nuclear receptor activators, primary screen, cell-based, luminescence, HEK293, lit1-tk-luc reporter. actives 1.4% (n = 370,000). activation, % at 6.8 µM. HEK293 hcDAF-12 lit1-tk-luc reporter; 0% DMSO, 100% Δ7-dafachronic acid;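 active means activation above the mean of all tested compounds plus 3 SD, cut at about 5.5% in these data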;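 further: 100% = response to 3 µM Δ7-dafachronic acid high control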
# DAX1 inh-2: DAX1 (NR0B1) inhibitors on StAR promoter, primary screen, cell-based, luminescence, SF-1 (NR5A1), full-length DAX-1 | HEK293T StAR-luciferase reporter, SF-1/DAX-1 repression relief | inhibition, % at 6.8 µM | actives 1.1% (n = 370,000);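 active means inhibition above the mean over all tested compounds plus 3 SD, cut at about 3.6% in these data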;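 further: 0% = DAX-1 cells with DMSO and 100% = cells lacking DAX-1 with DMSO; higher inhibition means more luminescence from relief of DAX-1 repression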
# LXR ag: LXR agonists, Gal4 luciferase reporter, confirmation, counter-screen for hcDAF-12 agonist project, cell-based, luminescence, HEK293, H. contortus campaign. shares compounds with hcDAF-12 act. HEK293 Gal4-LXR tk-luc reporter, 24 h; normalized: DMSO 0%, positive control 100%. activation, % at 6.8 µM. 3,400 tested, under 10 active. AID 743027, 2013;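 active means mean percent activation of the reporter above a cutoff set as the average over tested compounds plus their standard deviation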
# Target sequence (P55055 whole entry, looked up, the tested form may be a part): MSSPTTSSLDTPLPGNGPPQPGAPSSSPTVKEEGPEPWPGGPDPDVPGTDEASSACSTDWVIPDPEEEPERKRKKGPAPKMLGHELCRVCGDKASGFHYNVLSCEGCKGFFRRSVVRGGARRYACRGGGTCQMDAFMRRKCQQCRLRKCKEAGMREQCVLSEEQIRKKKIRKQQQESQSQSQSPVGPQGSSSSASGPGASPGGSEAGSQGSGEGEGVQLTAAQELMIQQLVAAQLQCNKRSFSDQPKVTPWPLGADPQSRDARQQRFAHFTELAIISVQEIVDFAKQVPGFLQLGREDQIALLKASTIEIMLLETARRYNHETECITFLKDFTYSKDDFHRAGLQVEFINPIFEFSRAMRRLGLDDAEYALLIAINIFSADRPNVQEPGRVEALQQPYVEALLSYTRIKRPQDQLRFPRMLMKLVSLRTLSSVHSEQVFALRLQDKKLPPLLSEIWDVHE
# hcDAF12 conf: H. contortus DAF-12 receptor agonists, confirmation, cell-based, luminescence, HEK293, lit1-tk-luc, triplicate; shares compounds with hcDAF-12 act; HEK293 hcDAF-12 lit1-tk-luc reporter; % of Δ7-dafachronic acid response; activation, % at 6.8 µM; actives 61% (n = 3,400);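 active means mean activation across triplicate tests above the threshold derived from the earlier primary screen, cut at about 5.5% in these data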;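 further: 0% = DMSO only wells and 100% = 3 µM Δ7-dafachronic acid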
# hgDAF12 conf: H. glycines DAF-12 receptor agonists, confirmation, cell-based, luminescence, HEK293, GAL4-LBD fusion. shares compounds with hgDAF-12 ag. HEK293 GAL4-hgDAF12 luciferase reporter, agonist mode; percent of butyrate response. activation, % at 6.8 µM. actives 80% (n = 3,300). AID 743050, 2013;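 active means mean activation over triplicate wells above the hit cutoff derived from the earlier primary screen, cut at about 11% in these data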;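 further: 0% = DMSO low control and 100% = 2 mM sodium butyrate high control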
# LXRb DAF12 ctr: LXR agonists, Gal4 luciferase reporter, confirmation, counter-screen for hgDAF-12 agonist project, cell-based, luminescence, HEK293, H. glycines campaign. shares compounds with hgDAF-12 ag. 24 h. activation, % at 6.8 µM. 3,300 tested, under 10 active. AID 743051, 2013;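 active means mean activation of the triplicate above a set limit carried over from the primary screen, none filed active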
# An asterisk follows results filed as active; / = no result given. Most compounds without a hit are left out; they make up all but 5.7% or so of the library.
SMILES,DAX1 inh-1,AHR activator,hgDAF-12 ag,ssDAF12 agonist,hcDAF-12 act,DAX1 inh-2,LXR ag,hcDAF12 conf,hgDAF12 conf,LXRb DAF12 ctr
Cc1cc(NC(=O)Nc2ccccc2F)ccc1Br,3,22,21*,1,7.1*,3,1,6.3*,18*,1
Cc1nc(NC(=O)c2cc3ccccc3o2)sc1C,-1,-9,14*,0,10*,2,2,8.1*,17*,1
COc1ccccc1NCc1nc2ccccc2n1C,/,/,16*,1.3*,11*,/,1,8.7*,18*,1
Cc1cc(C)n(-c2nc3ccccc3c3nc(C)nn23)n1,1,2,-2,-1,-2,0,/,/,/,/
Cc1cc(C)nc(Nc2nc3ccccc3s2)n1,1,26,17*,0,14*,4.5*,2,15*,19*,1
Cc1ccccc1OCCC(=O)OCC(=O)NNC(=O)c1cccs1,0,-1,1,-1,1,0,/,/,/,/
COc1ccc(-n2c(SCC(=O)N(C)c3ccccc3)nc3c([nH]c4ccccc43)c2=O)cc1OC,1,13,-1,0,4,0,/,/,/,/
COc1ccc(CCNC(=O)c2ccc3ccccc3n2)cc1,0,19,11*,0,7.2*,0,0,4,/,/
CC12CCC(=O)N1C(C(=O)NCCN1C(=O)S/C(=C\c3ccc(F)cc3)C1=O)CS2 (stereo not given),0,-1,2,0,2,1,/,/,/,/
COc1ccc(OCCCC(=O)OCC(=O)c2ccc3c(c2)NC(=O)CO3)cc1,0,-1,-2,0,-1,1,/,/,/,/
O=[N+]([O-])c1cccc(/C=C/c2nc[nH]c2[N+](=O)[O-])c1,3,2,-3,-1,1,-1,/,/,/,/
Oc1cccc2ccc(/C=C/c3cccs3)nc12,4,70*,20*,2.3*,17*,2,1,12*,20*,1
CN(C(=O)COc1cc(=O)n(C)c2ccccc12)c1ccc(Br)cc1,1,31,1,0,6.8*,0,0,3,/,/
Cc1c(Cl)cnc(NC(=O)COC(=O)CCS(=O)(=O)c2ccccc2)c1Cl,0,1,0,-1,1,-1,/,/,/,/
COCCCn1c(SCC(=O)N2CCOCC2)nc2cc(Cl)ccc2c1=O,0,0,-2,-1,-1,0,/,/,/,/
Cc1ccc(Nc2nc(-c3ccc(F)cc3)cs2)nc1,6.4*,/,14*,2.7*,18*,2,1,11*,18*,1
CCCCCCC[C@@H](C/C=C/CCC(=O)N(C)C/C(=C/Cl)C/C(=C\C(=O)N1C[C@H](O)CC1=O)OC)OC,-1,-1,-4,-2,-2,-2,/,/,/,/
O=C(NC1CCCCN(Cc2cccc(C(F)(F)F)c2)C1=O)c1ccc(F)cc1 (stereo not given),/,/,-1,-2,-1,-2,/,/,/,/
Cc1ccc(C(O)c2ncc(-c3ccc4ccccc4c3)[nH]2)cc1 (stereo not given),/,/,8,0,5,2,/,/,/,/
Cc1ccc(-c2nc3ccccc3[nH]2)s1,1,55*,20*,1.9*,7.9*,3.8*,2,8.2*,19*,1
CSc1ccccc1OCc1cc(C(=O)N[C@H]2CCCCNC2=O)no1,1,8,19*,0,7.2*,4.4*,1,3,10,0
COc1cc(CN(C(C)=O)c2ccccc2C(=O)O)ccc1[N+](=O)[O-],2,/,4,-1,0,-3,/,/,/,/
COc1cc2ccccc2cc1C(=O)Nc1ccccc1Cl,4.8*,53*,16*,2.2*,12*,3,1,15*,20*,1
Clc1nssc1=Nc1ccccc1,0,/,/,/,/,/,/,/,/,/
Cc1ccc(/C=C2\SC(=S)N(CCC(=O)NNS(=O)(=O)c3ccccc3)C2=O)cc1,-2,-2,/,/,/,/,/,/,/,/
[O-][n+]1c(/C=C/c2ccccc2)ccc2ccccc21,7.2*,/,14*,1.5*,13*,2,1,8.6*,21*,1
Cc1c(C(=O)Nc2ccc3c(c2)OCO3)oc2ccccc12,1,76*,18*,2.8*,16*,2,1,16*,21*,1
O=C(N/N=C/c1ccncc1)c1cccc(NC(=O)c2ccc(Cl)cc2)c1,-2,1,1,-2,-1,-1,/,/,/,/
OC(c1ccc(F)cc1)c1nc(-c2cc3ccccc3o2)cs1 (stereo not given),/,/,15*,1.2*,6.6*,3.9*,1,4,14*,0
CC(C)c1ccc(NC(=O)c2snc3ccc(Cl)cc23)cc1,3,55*,20*,2.7*,11*,3.8*,1,12*,17*,1
